# According to PubChem BioAssay (EPA / NIEHS):
# Records with an inconclusive call do not appear. The source made the active and inactive calls. Rule for the calls, unless noted: active = hit-call score of the fitted dose curve at least 0.9, where 1 is the maximum; inactive = score below 0.9.
# Test system: not listed separately
# Test: CCTE_Shafer_MEA_acute_synchrony_index: CCTE's Neural Acute Assay for Synchrony, Shafer Lab (AID 2284027);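 note: network synchrony index of spontaneous spiking in primary rat cortical neurons on MEAs; fitted for loss of signal so actives lower synchrony relative to DMSO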
# Summary of the method: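 Primary rat cortical neurons on 16-electrode MEA wells were recorded 40 min at baseline (DIV 13 or 15) and 40 min after compound (0.03-40 uM) at 37 C. Synchrony index (0-1) expressed as percent change from baseline, versus DMSO.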
Structure (SMILES),outcome,AC50
COc1cc(C=O)ccc1OC(=O)C(C)C,inactive,–
OC[C@H]1O[C@H](O[C@]2(CCl)O[C@H](CCl)[C@@H](O)[C@@H]2O)[C@H](O)[C@@H](O)[C@H]1Cl,inactive,–
CCCCCCCCC=O,inactive,–
Nc1cc([N+](=O)[O-])ccc1O,–,22.6 µM (active)
CCC(=O)OCc1ccccc1,inactive,–
CC(=O)[C@H]1CC[C@H]2[C@@H]3CC=C4C[C@@H](O)CC[C@]4(C)[C@H]3CC[C@]12C,–,0.00409 µM (active)
CC(=O)OCCC(C)CC(C)(C)C (stereo not drawn),inactive,–
C=C[Si](OCC)(OCC)OCC,inactive,–
Cc1cc(C2(c3cc(C)c(O)cc3C)OS(=O)(=O)c3ccccc32)c(C)cc1O,inactive,–
CC(C)(COC(=O)c1ccccc1)COC(=O)c1ccccc1,inactive,–
C[C@H]1C[C@@H]2[C@H]([C@@H](O)C[C@@]3(C)[C@H]2CC[C@]3(O)C(=O)CO)[C@@]2(C)C=CC(=O)C=C12,inactive,–
OC1OC[C@@H](O)[C@H](O)[C@H]1O (stereo partly drawn),inactive,–
C=CCOC(=O)CCC1CCCCC1,inactive,–
NCCNCCN,inactive,–
CC[Si](OC(C)=O)(OC(C)=O)OC(C)=O,inactive,–
CN(C)C(=N)N=C(N)N,inactive,–

# Target: Estrogen receptor (Homo sapiens) (UniProt P03372)
# Sequence (P03372 whole entry, looked up): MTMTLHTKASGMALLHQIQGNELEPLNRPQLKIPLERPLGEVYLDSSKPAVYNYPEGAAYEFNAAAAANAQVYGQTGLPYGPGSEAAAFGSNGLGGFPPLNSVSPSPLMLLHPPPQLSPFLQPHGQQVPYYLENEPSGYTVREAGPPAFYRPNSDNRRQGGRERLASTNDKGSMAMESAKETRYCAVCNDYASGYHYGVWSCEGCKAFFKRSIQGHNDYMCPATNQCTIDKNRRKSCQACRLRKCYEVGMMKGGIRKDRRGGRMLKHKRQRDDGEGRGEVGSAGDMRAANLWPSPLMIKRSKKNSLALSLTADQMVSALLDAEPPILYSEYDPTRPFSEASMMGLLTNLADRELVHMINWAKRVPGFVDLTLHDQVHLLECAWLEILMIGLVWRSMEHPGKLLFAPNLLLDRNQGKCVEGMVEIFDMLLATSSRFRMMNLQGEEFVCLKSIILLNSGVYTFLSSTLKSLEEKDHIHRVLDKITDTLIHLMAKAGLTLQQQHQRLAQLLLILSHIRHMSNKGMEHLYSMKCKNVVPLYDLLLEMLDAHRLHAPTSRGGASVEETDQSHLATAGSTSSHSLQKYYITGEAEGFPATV
# Test: CCTE_Deisenroth_AIME_384WELL_LUC_Active: CCTE's 384-well Estrogen Receptor Transactivation Assay with AIME metabolic competence (ERTA luciferase; metabolism positive), Deisenroth Lab (AID 2284030; active = hit-call score of the fitted dose curve at least 0.9, where 1 is the maximum)
# Summary of the method: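 AIME metabolism-positive mode: chemicals 0.002 - 200 uM, 2 h with alginate-bound PB/BNF-induced rat S9 → medium to VM7Luc4E2 ERTA, 24 h → luciferase. Positive fit vs 17beta-estradiol; n=4 typical.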
row,Structure (SMILES),outcome
1,CN(C)CCCN,inactive
2,NCCCN1CCOCC1,inactive
3,CCCCCCCCCCCCCC(=O)O,inactive
4,CC(=O)OCCOC(C)=O,inactive

# Test system: not listed separately
# Test: CCTE_Deisenroth_AIME_384WELL_CTox_Active: Cytotoxicity Assessment (CTOX) in CCTE's 384-well Estrogen Receptor Transactivation Assay with AIME metabolic competence (metabolism positive), Deisenroth Lab (AID 2284037; active = hit-call score of the fitted dose curve at least 0.9, where 1 is the maximum;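 note: chemicals first conditioned 2 h by alginate-bound induced rat liver S9 before cells; activity means signal loss indicating cell death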)
# Summary of the method: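 Cytotoxicity in VM7Luc4E2 breast cells, 24 hour, measured as protease-substrate fluorescence loss, after 2-hour metabolic conditioning with induced rat hepatic S9 in alginate microspheres. Concentrations 0.002 - 200 uM, 10 points, bidirectional fitting.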
row,Structure (SMILES),outcome
1,OC1OC[C@@H](O)[C@H](O)[C@H]1O (stereo partly drawn),inactive
2,CN(C)CCCN,inactive
3,NCCCN1CCOCC1,inactive
4,CCCCCCCCCCCCCC(=O)O,inactive
5,NCCNCCN,inactive
6,CC(=O)OCCOC(C)=O,inactive

# Target: Estrogen receptor (Homo sapiens) (UniProt P03372)
# Test: CCTE_Deisenroth_AIME_384WELL_LUC_Inactive: CCTE's 384-well Estrogen Receptor Transactivation Assay without AIME metabolic competence (ERTA luciferase; metabolism negative), Deisenroth Lab (AID 2284038; active = hit-call score of the fitted dose curve at least 0.9, where 1 is the maximum;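 note: VM7Luc4E2 breast cells given medium preincubated 2 h with S9-free microspheres; hits raise estrogen receptor luciferase signal so potencies reflect agonists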)
# Summary of the method: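 Chemicals (10-point series, 0.002 - 200 uM) were incubated 2 hours with alginate-water microsphere lids lacking S9, then the conditioned medium was transferred to VM7Luc4E2 breast cells for 24 hour. Luciferase induction was read by bioluminescence, fitted upward relative to 17beta-estradiol.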
row,Structure (SMILES),outcome
1,CN(C)CCCN,inactive
2,NCCCN1CCOCC1,inactive
3,CCCCCCCCCCCCCC(=O)O,inactive
4,CC(=O)OCCOC(C)=O,inactive

# Test system: not listed separately
# Test: CCTE_Deisenroth_AIME_384WELL_CTox_Inactive: Cytotoxicity Assessment (CTOX) in CCTE's 384-well Estrogen Receptor Transactivation Assay without AIME metabolic competence (metabolism negative), Deisenroth Lab (AID 2284039; active = hit-call score of the fitted dose curve at least 0.9, where 1 is the maximum;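 note: cell viability via live-cell protease substrate cleaved to fluorescent probe; cells exposed 24 h to medium preincubated 2 h with alginate-water beads without S9; loss of fluorescence signal means loss of viability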)
# Summary of the method: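 Fluorescence from a live-cell protease substrate, read after 24 h in VM7Luc4E2 cells, indicated viability. Test medium came from a 2 h AIME step without hepatic S9 (alginate-water microspheres); concentrations spanned 0.002 - 200 uM, single technical replicate per run.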
row,Structure (SMILES),outcome
1,CN(C)CCCN,inactive
2,NCCCN1CCOCC1,inactive
3,CCCCCCCCCCCCCC(=O)O,inactive
4,CC(=O)OCCOC(C)=O,inactive

# Target: Estrogen receptor (Homo sapiens) (UniProt P03372)
# Test: CCTE_Deisenroth_AIME_384WELL_LUC_Shift: CCTE's 384-well Estrogen Receptor Transactivation Assay with AIME metabolic competence data shift (ERTA luciferase; difference in metabolism positive and negative), Deisenroth Lab (AID 2284041);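 note: shift is response with S9 minus without S9 so positive means metabolism raised ER signal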
# Summary of the method: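 Test chemicals (0.002–200 uM, 10-point) were pre-incubated 2 h with alginate microspheres containing phenobarbital/beta-naphthoflavone-induced male Sprague Dawley rat liver S9 or water, then medium was transferred to VM7Luc4E2 cells for 24 h luciferase readout; shift = S9-positive minus S9-negative normalized response.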
row,Structure (SMILES),outcome
1,CN(C)CCCN,inactive
2,NCCCN1CCOCC1,inactive
3,CCCCCCCCCCCCCC(=O)O,inactive
4,CC(=O)OCCOC(C)=O,inactive
